This is an account of results in PubChem BioAssay (EPA / NIEHS).

Active and inactive are the calls of the source. The calls were made as follows: active = hit-call score of the fitted dose curve at least 0.9, where 1 is the maximum; inactive = score below 0.9.

Read-out in this assay: CYP3A5 (gene 1577)
Nature of the assay: LTEA_HepaRG_CYP3A5: Life Technologies and Expression Analysis (LTEA) Assay for CYP3A5 using HepaRG (AID 2283493). Conditions: mRNA level, 48 h; actives raise or lower the signal. The protocol:
LTEA_HepaRG is a cell based, multiplexed-readout assay that uses HepaRG, a human liver cell line, with measurements taken at 48 hours after chemical dosing on a 96-well plate.LTEA_HepaRG_CYP3A5 is one of 102 assay component(s) measured in the LTEA HepaRG cell culture assay. It is a marker of NR mediated metabolism.Data from the assay component LTEA_HepaRG_CYP3A5 was analyzed into 1 endpoint. This assay endpoint, LTEA_HepaRG_CYP3A5, was analyzed with bidirectional fitting relative to DMSO as the negative control and baseline of activity. Using a type of inducible reporter, measures of mRNA induction for gain or loss-of-signal activity can be used to understand regulation of transcription factor activity. To generalize the intended target to other relatable targets, this assay endpoint is annotated to the cyp intended target family, where the subfamily is xenobiotic metabolism.
A total of 1060 chemcials from the ToxCast library were tested in eight-point concentration-response experiments. Cell culture and cytotoxicity assays were conducted at Thermo Fisher Scientific's Custom Services facility (Madison, WI). A single lot of human HepaRG cells (Thermo Fisher Scientific, Frederick, MD) was used for the cell culture experiments. 96-well format collagen type I coated plates of human HepaRG cells were prepared using established methods. Briefly, cryopreserved HepaRG cells were thawed, plated at a density of approximately 100,000 cells/well in HepaRG Thaw, Plate, and General Purpose media (HPRG770, Thermo Fisher Scientific), and incubated for 48 hours. 0.5% DMSO was selected as vehicle control to balance the requisite need of DMSO in HepaRG cultures to maintain differentiation (for example, baseline metabolism, proportions of hepatocytes vs. cholangiocytes), while enabling further hepatic receptor pathway activation (for example, PXR and CAR) in response to chemical exposure. 48 hours after plating, the culture medium was replaced with HepaRG Serum-Free Incudtion Media. Cells were exposed to each test chemical in duplicate and maintained in CO2 incubators for another 48 hours. Chemical plates were thawed to room temperature and 200x concentrations of treatment groups were prepared. 8-point conentration-reponse curves were made with the highest exposure at 100 uM, followed by half-log dilutions, all in 0.5% DMSO. Each test plate contained variouse controls, induction positive controls (1mM phenobarbital), cytotoxicity positive controls ([…] aflatoxin B1), vehicle controls (0.5% DMSO), and total lysis controls (0.5% DMSO). Cell morphology images were taken using an Essen IncuCyte FLR automated microscope, with six 96-well plates imaged in about 24 minutes. Images were captured and exported and JPEG files. Spent culture media was transfered to black-well plates for the LDH assay, and remaining media was sorted at -80 C for later use. Cells were treated with RLT buffer and frozen until shipped for gene expression analysis. Total RNA was isolated from the cell suspension in 75 uL of Buffer RLT (Qiagen, Germantown, MD 20874) by Quintiles/Expression Analysis (Durham, NC) using a custom isolation procedure. Total RNA from each plate well was transferred to a preamplification plate. Fluidigm's 96.96 Dynamic ArrayTM (Fluidigm, Amsterdam, the Netherlands) technology was used for gene expression analyses by quantitative reverse transcription polymerase chain reaction (qRT-PCR, performed by Quintiles/Expression Analysis, Durham, NC)89. Standard TaqManTM Assays (Applied Biosystems/ThermoFisher Scientific, Foster City, CA) were used to assess the expression of 93 genes selected based on their selectivity and sensitivity to important hepatic receptors known to be modulated by environmental chemicals; importance in human hepatocyte functionality; and hepatotoxicity. […]
For the molecule `CCC12COCN1COC2`, the outcome was inactive. Same read-out and setting: for `COc1cc(C=O)cc2c1[C@H](COC(N)=O)[C@]1(OC(C)=O)ON2C[C@H]2[C@@H]1N2C(C)=O` the value was “inactive”; for `CCCCOC(=O)c1ccccc1C(=O)OCc1ccccc1`, “inactive”; for `Cn1cc(-c2ccccc2)c(=O)c(-c2cccc(C(F)(F)F)c2)c1`, “inactive”.

As to `CCCCCCCCOC(=O)c1ccc(C(=O)OCCCCCCCC)c(C(=O)OCCCCCCCC)c1`, the call was inactive. On the same count and under the same terms, the result for `CCC(C)c1ccc(O)cc1` (stereo not given) reads “inactive”; that for `Oc1ccccc1Cl`, “inactive”. As for `CCN(CC)CCO`, the call was inactive.

With `C[N+](C)(C)CC1CO1` (stereo not given), the call was inactive.

Consider `c1ccc2c(c1)-c1cccc3cccc-2c13`, for which the call was inactive. On the same count and under the same terms, the result for `O=C(Oc1ccc(Br)cc1)N1CCN2CCC1CC2` reads “inactive”.

Turning to `CCCCCCCCCCCCCN1CC(C)OC(C)C1` (stereo not given), the result was inactive. Still for that read-out and setting: the result for `CCN(CC)N=O` reads “inactive”. Same read-out and setting: the result for `CC(O)CCO` (stereo not given) reads “inactive”. Take `Clc1ccc(C(c2ccc(Cl)cc2)C(Cl)Cl)cc1`: the AC50 is 29.7 µM (active). As for `COC(=O)Nc1nc2ccccc2[nH]1`, the molecule was classed as inactive. On the same count and under the same terms, for `CS(=O)(=O)NC(=O)c1cc(Oc2ccc(C(F)(F)F)cc2Cl)ccc1[N+](=O)[O-]` the value was “inactive”; for `Clc1ccc(Cl)c(Cl)c1`, “inactive”. On the same count and under the same terms, the result for `ClC1=C(Cl)[C@]2(Cl)[C@H]3[C@H]([C@@H]4C=C[C@H]3C4)[C@@]1(Cl)C2(Cl)Cl` reads “inactive”; that for `CC(C)(C)C(O)(CCc1ccc(Cl)cc1)Cn1cncn1` (stereo not given), “inactive”. The same measure, in the same setting: for `Cc1ccc(N)c(N)c1` the value was “inactive”. Take `CN(C)[C@@H]1C(=O)C(C(N)=O)=C(O)[C@@]2(O)C(=O)C3=C(O)c4c(O)cccc4[C@@](C)(O)[C@H]3C[C@@H]12`: the outcome was inactive. Consider `CO[C@@H]1[C@H](OC(=O)NC(=O)CCl)CC[C@]2(CO2)[C@H]1[C@@]1(C)O[C@@H]1CC=C(C)C`, for which the call was inactive. With `OCCCl`, the molecule was classed as inactive.

As for `COC(=O)c1ccccc1N`, the molecule was classed as inactive. Still for that read-out and setting: the result for `ClCCOCCCl` reads “inactive”.

As to `CN(C)c1ccc(C(=O)c2ccc(N(C)C)cc2)cc1`, the call was inactive. As to `Nc1ccc(N=Nc2ccccc2)cc1`, the AC50 was 14.2 µM (active). As to `Brc1ccc(Oc2ccccc2)cc1`, the molecule was called inactive. The same measure, in the same setting: the result for `OCCOCCO` reads “inactive”; that for `CC(C)N(Cc1ccccc1)C(=O)C(C)(C)C`, “inactive”. With `CC(C)(OOC(C)(C)c1ccccc1)c1ccccc1`, the molecule was classed as inactive. The same measure, in the same setting: for `Nc1ccc([N+](=O)[O-])cc1` the value was “inactive”. Still for that read-out and setting: the result for `CNC(=O)Oc1cccc2c1OC(C)(C)C2` reads “inactive”; that for `[O-][Cl+]O`, “inactive”.

Turning to `O=[N+]([O-])c1ccc(Oc2ccc(Cl)cc2Cl)cc1`, the result was inactive. The same measure, in the same setting: for `CC(C)(C)OOC(C)(C)CCC(C)(C)OOC(C)(C)C` the value was “inactive”; for `N#CC(Br)Br`, “inactive”. The same measure, in the same setting: the result for `CN(C)c1ccccc1` reads “inactive”. As for `Cc1ccc([N+](=O)[O-])cc1`, the outcome was inactive.
